This passage reports INHIBITION results from ChEMBL document CHEMBL4513216, “Probing the Open Global Health Chemical Diversity Library for Multistage-Active Starting Points for Next-Generation Antimalarials” (ACS Infect Dis, 2020).

Out of some 69,000 compounds screened, about 8,600 (12%) showed an effect of 50% or more. Only a selection was taken, and strong results are over-represented in it overall.

The experiment relates to Plasmodium berghei. The experiment in a line: Screen against P. berghei liver stage (PbLuc), transformed with Luciferase, at 10uM. Type of experiment: functional, HepG2. The note with it: tested at 10 uM.
In the case of `COc1ccccc1OC1CN(C(=O)CN(C)Cc2ccncc2)C1`, the INHIBITION came to -2.04%.
As for `COCCC(=O)N1CCC(c2nc(O)cc(-c3ccncc3)n2)C1` (centres undefined), the figure is -0.902%; as for `COc1ccc(CC(C)(O)CNC(=O)Cc2cccs2)cc1` (centres undefined), 40.7%; as for `Cc1cc(C)n(CC2CCCN2C(=O)c2ccc3c(c2)OCCO3)n1` (centres undefined), 15.2%.
Next, `Cn1c(CN2CCCC2)nnc1C1CCCN(C(=O)N2CCOCC2)C1` (centres undefined): 5.78%; `O=C(C1CC1)N1CCC2(CCN(Cc3cccc(F)c3)CC2)CC1`: -13.4%; `COCc1nc(N(C)C)ncc1C(=O)OC`: 66.5%.
Turning to `CCn1ccnc1CN(C)C(C(=O)O)c1ccc(C(C)(C)C#N)cc1` (centres undefined), the INHIBITION is listed as 42.8%.
Next, `CN(C)C(=O)N1CCC2(CC1)CCN(Cc1ccccn1)C2=O`: 20.5%; `Cc1cc(N2CCOC(c3ccc(C(N)=O)cn3)C2)ncn1` (centres undefined): 36.9%; `Cc1ccc(CC2CCCN2CC(=O)NCc2ccccn2)cc1` (centres undefined): 28.4%.
Consider `CCCc1noc(CN2CCN(c3nccs3)CC2)n1`, for which the INHIBITION is listed as -4.16%.
As for `COCCN1C[C@H]2[C@@H](C1)N(Cc1cnn(C)c1)CC[C@H]2OC`, the figure is -4.88%; as for `CN(C)C1CC2(CCN(C(=O)c3csnn3)CC2)c2ccccc21` (centres undefined), -22.1%; as for `COC(=O)CN(C(=O)c1cc(C(C)C)no1)c1cccc(F)c1`, 7.38%.
Next, `CC(C)CCN1CCC2(CNS(=O)(=O)c3cccnc3O2)C1` (centres undefined): 67.3%.
Consider `O=C(OCc1ccccc1)c1cccc(NC(=O)C2COCCO2)c1` (centres undefined), for which the INHIBITION came out at 7.44%.
Next, `CNC(=O)CN1CC[C@H]2CN(C(=O)c3cccc(C)c3)C[C@H]2C1`: 8.52%; `O=C1OCCC1N1CCN(c2cnccn2)CC1` (centres undefined): 3.69%.
As for `Cc1cc(=O)n(CC(=O)NC(C)C)c(Nc2ccc(F)c(C)c2)n1`, the figure is 64.2%; as for `Cc1noc(C)c1CN1C[C@@H](NS(=O)(=O)N(C)C)[C@H](C(C)C)C1`, 24.3%.
In the case of `Cc1noc(C)c1CN(C)C(=O)COc1cccc(C#N)c1`, the INHIBITION was 8.08%.
Next, `Cc1ccc(N2CCC3(CCN(C(=O)c4ccccn4)CC3)CC2)nn1`: 0.72%.
As for `CCC[C@H]1CN(CCS(C)(=O)=O)C[C@@H]1NC(=O)c1cc[nH]n1`, the figure is 13%; as for `Cn1c(SCC(O)COCc2ccc(Cl)cc2)nnc1C1CC1` (centres undefined), -18.6%.
Next, `Fc1cccc(N2CCCC3(CN(Cc4nccs4)CCO3)C2)c1` (centres undefined): 88.2%.
Regarding `Cc1cc(C)n(-c2ccc(C(=O)NCC(c3cccs3)N(C)C)cc2)n1` (centres undefined), the INHIBITION is given as 30%.
As for `CC(=O)c1c(C)nn(S(=O)(=O)c2ccc(C)c(C)c2)c1C`, the figure is 4.97%; as for `Cc1cc(C)nc(N2CCC(c3nnc(CN(C)C)n3C3CC3)CC2)n1`, -46.8%.
As for `CC(C)C(=O)N1CCc2c(CN(C)Cc3ccco3)cncc2C1`, the INHIBITION is on record as -11.2%.
As for `Cc1nccn1C1CCCN(C(=O)c2cnn(C)c2C2CC2)C1` (centres undefined), the figure is -3.58%.
Regarding `COc1cccc(C(=O)N2CCOCC2CN(C)C)c1OC` (centres undefined), the INHIBITION came to 7.44%.
Next, `CC(C)c1nc(CN(C)C(=O)c2ccc(CN3CCCCC3)cc2)cs1`: 65.3%; `Cc1nc(NC(=O)CCc2c(C)nc3cc(O)nn3c2C)sc1C`: -14.7%; `O=C(NS(=O)(=O)Cc1ccon1)c1ccsc1`: 73.6%.
As for `Cc1ccc(C(=O)NCCS(=O)(=O)N2CCSCC2)o1`, the figure is 44.9%.
As for `Cc1cccc(CN2CCC(c3nnsc3S(C)(=O)=O)CC2)c1`, the figure is 18.9%; as for `CCC[C@H]1CN(C(=O)Cn2ccccc2=O)C[C@@H]1NS(C)(=O)=O`, 20.6%.
Consider `Cc1ncsc1CCN(C)C(=O)c1ccc(Cn2cnnn2)cc1`, for which the INHIBITION is listed as -0.448%.
As for `CCOCC(=O)N1Cc2nccn2CC(CN(C)C)C1` (centres undefined), the figure is -7.7%.
As to `N#Cc1cccc(N2CCCC3(CCC(=O)N(C4CCCC4)C3)C2)n1` (centres undefined), the INHIBITION was 18.9%.
Next, `CCN(CC)S(=O)(=O)N1CCCC(c2ccc(C(=O)O)cc2)C1` (centres undefined): 36.8%; `COc1cccc(N2CCN(C(=O)c3noc4c3CCCC4)CC2)c1`: 12.6%; `C/C=C(\C)CN1C[C@@H](NC(=O)c2ccc(F)c(F)c2)C[C@H]1C(=O)NCC`: 52%.
As for `COCC(=O)N1CCN(c2ccc(C(=O)OC)cc2)CC1C` (centres undefined), the figure is -31.4%.
Next, `Cc1nonc1C(=O)N1CCCC(c2ncncc2-c2ccncc2)C1` (centres undefined): 42.1%; `CCn1ncc2c1C(COC)N(C(=O)c1ccsc1)CC2` (centres undefined): 43.9%; `CNc1cnc(CC2COCCN(CCOc3ccccc3)C2)cn1` (centres undefined): 39.7%.
In the case of `CCOc1ccnc(N2CCN(C(=O)c3ccn(C)c(=O)c3)CC2)n1`, the INHIBITION is recorded as 4.71%.
Next, `O=C(c1cc(C2CC2)on1)N1CCCC(n2cncn2)C1` (centres undefined): 56.6%.
As for `CN1CCN(C(=O)c2cc(-c3cnc(N4CCCC4)nc3)cn2C)CC1`, the figure is -2.17%; as for `CN(CC(=O)NCC(F)(F)F)Cc1nc2c(s1)CCCC2`, 46.7%.
On to `Cn1cnnc1C1CCCN(Cc2nc(Cc3ccccc3)no2)C1` (centres undefined), for which the INHIBITION is on record as 3.13%.
Regarding `CC(C)NS(=O)(=O)c1cc(C(=O)O)cc(-c2ccccc2C#N)c1`, the INHIBITION worked out at 53.8%.
In the case of `Cc1nc(C)n(CC2CCCN(CC(=O)N3CCCC3)C2)n1` (centres undefined), the INHIBITION is given as 7.67%.
Next, `COc1ccc(CNC(C)c2ccc(Cl)c(Cl)c2)c(OC)c1OC` (centres undefined): 70.5%; `Cc1ccc(C(=O)N(C)Cc2ccc(Br)o2)c(=O)[nH]1`: 38.6%; `Cc1nccn1CCCN1CCCC(c2nccn2CC2CCC2)C1` (centres undefined): 41.8%.
Next, `Cc1ccc2c(c1)CCC2NC(=O)N1CCC(C(N)=O)CC1` (centres undefined): 10.1%; `O=C(NCc1ccc(Cl)cc1)C1=NOC2(CCNC2)C1` (centres undefined): 1.71%.
As for `CCOCCOc1ccccc1C(=O)N1CCCC(c2ncc[nH]2)C1` (centres undefined), the figure is -7.35%; as for `Cn1nc2c(c1NC(=O)c1ccc(Cl)s1)CCC2`, -57.9%.
As to `O=C1NCC2(CCCN(C(=O)Cn3nc4ccccc4n3)CC2)O1` (centres undefined), the INHIBITION came out at 4.87%.
Next, `COCC(=O)N1CCCn2c(CN3CCOCC3)nnc2C1`: -2.46%; `COC(=O)c1ccoc1CN(C)Cc1ccccc1`: 37.1%; `CC(NC(=O)OC(C)(C)C)c1nnc(S(=O)(=O)Cc2ccccc2Cl)o1` (centres undefined): 21.5%.
As to `COCCOCC(=O)NCc1ccc(N(C)C)nc1`, the INHIBITION was 26.1%.
As for `CN(C)C1CCC2(CCN(Cc3cccnc3)CC2)c2ccccc21` (centres undefined), the figure is 50.4%; as for `CC(C)C(=O)N1CCC2(CC1)COCCN2Cc1ccc(F)cc1`, 63.7%.
